High-throughput results deposited in PubChem BioAssay by Broad Institute.
Tg IFNy HTS: inhibitors of Toxoplasma gondii growth with IFN-gamma; 69,000 compounds, 3.8% hits; Toxoplasma gondii growth in IFN-gamma-treated host cells; stronger effect = lower value; activity change, negative = inhibition, % (test concentration not listed); in the data active means activity change below about -70%, passing the limit was not always enough;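 further: host cells are HeLa cells infected with Toxoplasma gondii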
Numbers stand for hits; 0 = inactive. The entries come from a sample that favours hits as a whole.

SMILES	Tg IFNy HTS
Cc1cc(-c2cn[nH]c2C2CCCN(C(=O)c3ccc4c(c3)OCCO4)C2)on1 (configuration not stated)	0
CCn1c(C)cc(C)c(C(=O)N2CCOC(c3ccc(Cl)cc3)C2)c1=O (configuration not stated)	0
CC(=O)Nc1cccc(NC(=O)C(=O)NCCc2sc(-c3cccc(F)c3)nc2C)c1	0
CSc1ccc(C2c3[nH]c4ccccc4c3CCN2C(=O)c2cccc(F)c2)cc1 (configuration not stated)	0
Fc1cccc(-c2nc3c(c(NC4CC4)n2)CNCC3)c1	-86.1
OC(c1ccccc1)(c1ccccc1)C1CCN(C(=S)Nc2ccc(Cl)cc2)CC1	0
c1nc(-c2cc(NC3CCCC3)nc3[nH]ccc23)cc(N2CCOCC2)n1	0
O=C(Cc1cccc(F)c1)N1CCn2cc(Cn3cncn3)nc2C1	0
Cc1nc(CN2C(=O)CCC3C2CCN3c2ncc(F)cn2)cs1 (configuration not stated)	0
Cc1cccc(-c2nc(Cn3nnc(C(=O)NCc4ccc(Br)cc4)c3C)c(C)o2)c1	0
Clc1ccc(-n2ncc3c(NCc4ccccc4)ncnc32)cc1	0
CCCc1cc(C(=O)NC2C=CS(=O)(=O)C2)cs1 (configuration not stated)	0
Cc1nc(N2CCCC2)nc2c1CCN(c1ncc(F)cn1)CC2	-86
Cc1ccc2c(c1)c(=O)cc(C(F)(F)F)n2C[C@@H](C)NC(=O)C1OCCc2ccccc21 (some centres not stated)	0
COc1cccc(CC(=O)Nc2ccc(-c3nc(Cn4nc(C)cc4C)c(C)o3)cc2)c1	-85
Cc1ccc(-c2ccc(C(=O)NCCCc3ccccn3)cn2)c2cccnc12	0
Cn1ncc2c(Sc3ccc(Cl)cc3)ncnc21	0
COc1ccccc1-c1nc(Cc2noc(-c3ccccc3)n2)c(C)o1	0
COc1ccccc1CNC(=O)c1cncc(NS(=O)(=O)c2ccc(NC(C)=O)cc2)c1	0
COc1ccc(C2NC(C(=O)O)Cc3c2[nH]c2ccccc32)cc1CN1CCN(c2ccc(F)cc2)CC1 (configuration not stated)	0
c1cnc2c(-c3nccn3CCCN3CCOCC3)cccc2c1	0
CCCNC(=O)N1C[C@@H](O)COC[C@@H]2O[C@@H](CC(=O)OC)CC[C@H]21	0
O=c1[nH]cnc2c1cnn2[C@@H]1O[C@H](CO)[C@H](O)C1O (some centres not stated)	0
Cc1ccc(CCNc2nc(-c3nnc(-c4ccccc4)o3)nc3ccccc23)cc1	0
Cc1cccc(N2CCN(C(=O)c3csc(C(=O)NC4CC4)n3)CC2)c1	0
SMILES	Tg IFNy HTS
O=C(Nc1ccc(OCc2ccccc2F)cc1)c1ccc(-n2cnnc2)cc1	0
CC(C(=O)N1CCOc2c(O)cc(-c3nc4ccccc4s3)cc2C1)N(C)C (configuration not stated)	0
CCOC(=O)Cn1cnc2c(=O)n(C)c(=O)n(C)c21	0
O=C(NCc1cc(Cl)c2c(c1)OCCCO2)c1cccc(Nc2ncccn2)c1	-71
CSc1nc2c(cc1C#N)CCCC2	0
COc1ccc(Cc2cnc(N)nc2N)cc1OC	-79
CN1CCC2(CC1)CCN(C(=O)CCn1nnc3ccccc31)C2	0
Cc1cc(NC(=O)CCCC(=O)O)no1	0
CC1C(c2ccccc2)N(C)C(c2ccccc2)CC1(O)Cc1ccccc1 (configuration not stated)	-85
COc1cc(OC)c(NC(=O)Nc2ccc(-c3nc(-c4ccccc4)co3)cc2)cc1Cl	-85
Cc1cc(Cc2ccccc2)cc(C2CCCN(C(=O)CCc3nc(C)no3)C2)n1 (configuration not stated)	0
CCCSCCCNc1nc(-c2nnc(-c3cccc(C)c3)o2)nc2ccccc12	-107
CO[C@@H]1CN(C)C(=O)c2cc(NC(C)=O)ccc2OC[C@@H](C)N(S(C)(=O)=O)C[C@H]1C	0
COc1ccc(CN2C(=O)N(C)C3(CCN(Cc4cccc(Oc5ccccc5)c4)CC3)C2=O)cc1	-81
CN(C)[C@@H](CCOc1cccc2ccccc12)c1ccccc1	0
COc1cccc(C2CCCN2C(=O)Nc2ccccc2SC)c1 (configuration not stated)	0
COCc1cc(N(C)C)nc(-c2csc(C)n2)n1	0
O=C(NC(=S)Nc1ccc2c(c1)CCC2)c1ccccc1	0
CCN1c2ccccc2C(=O)NC12CCN(C(=O)Nc1ccc3c(c1)OCCO3)CC2	0
COc1ccc2c(c1)NC1(CCN(C(=O)Nc3cccc(C(F)(F)F)c3)CC1)c1cccn1-2	0
Cc1ccc(NC(=O)c2c(O)c3cccnc3n(-c3cccc(F)c3)c2=O)c(C)c1	0
Cc1nc(-c2cccc(F)c2)sc1CCNC(=O)C(=O)Nc1ccc(F)cc1F	0
COc1ccc(OC)c(CNc2nc(-c3nnc(-c4cccc(Cl)c4)o3)nc3ccccc23)c1	-102.8
Cc1ccc(C)c(NC(=O)N2CCC3(CC2)Nc2cc(C)ccc2-n2cccc23)c1	0
Cc1c(CNCCc2c[nH]c3ccccc23)c(C(=O)O)c(C)n1Cc1cccc(F)c1	0
SMILES	Tg IFNy HTS
COc1cc(C)ccc1-c1c(-c2ccccc2)ncn1C(C)Cc1cnccn1 (configuration not stated)	0
CO[C@H]1CCN(C(=O)c2cnccn2)[C@H]2CN(Cc3ccco3)C[C@@H]12	0
CCCCN(C)C(=O)c1cnc(-c2noc3cc(NCC4CC4)ccc23)s1	-82
Fc1cccnc1O[C@H]1CN(c2nncs2)[C@H]2CCCO[C@@H]12	0
C[C@@H]1CN([C@H](C)CO)C(=O)c2ccccc2-c2ccccc2CO[C@@H]1CN(C)C(=O)Nc1ccc(-c2ccccc2)cc1	-74.3
CC(=O)c1ccc2c(c1)N(CCCN(C)C)c1ccccc1S2	0
O=S(N1CCOCC1)C12CC3CC(CC(C3)C1)C2 (configuration not stated)	0
Cc1cc(NC(=O)c2ccccc2)no1	0
CCn1cc(-c2cc(C(=O)Nc3c(C)ccc4nc(C)ccc34)no2)cn1	0
O=C(O)c1cncc(-c2cccc(-c3ccn[nH]3)c2)c1	0
Cc1nc(CN(C)Cc2ccccc2-c2ccccc2)no1	0
Cc1oc(-c2ccccc2Cl)cc1C(=O)NCc1ccncc1	0
CCCc1nc(C(=O)NCc2ccc3c(c2)n(C)c(=O)n3C)cs1	0
COc1ccccc1C(=O)NCCc1csc(-c2cccc(F)c2)n1	-78
COc1ccc(C(=O)Nc2ccc(-c3nc(Cn4nc(C)c(C)c4C)c(C)o3)cc2)cc1	-93
COC[C@]12CCC[C@@H]1CN(S(=O)(=O)c1cccc(OC)c1)C2	0
Cc1nc(C2CCCN2S(=O)(=O)N(C)C)nc2c1CCCN2CC1CCCCC1 (configuration not stated)	0
CCCC(=O)Nc1ccc2c(c1)C(=O)N(C)C[C@@H](OC)[C@H](C)CN(Cc1cc(-c3ccccc3)on1)[C@H](C)CO2	-81
O=C(Nc1ccc(-c2nc(-c3ccccc3)co2)cc1)c1ccc(F)cc1	0
Cc1cccn2cc(-c3ccc(NC(=O)CNC(=O)c4ccccc4)cc3)nc12	0
O=S(=O)(c1cccc(F)c1)N1CC[C@H]2[C@@H]1CCN2c1ncccn1	0
CCOc1ccc(CNC(=O)c2nnn(Cc3nc(-c4cccc(C)c4)oc3C)c2C)cc1	0
COCCCN1C(=O)CC(CC(=O)N2CCCC2c2ccc(F)cc2)(c2ccccc2OC)C1=O (configuration not stated)	0
